Screening data (PubChem BioAssay)
aSyn UTR act: Activators via SNCA 5'UTR binding, MLPCN; alpha-synuclein 5'UTR reporter, activators screen; activity score, % (tested at 7.5 µM), hits read low; actives 7.1% (n = 300,000); in the data active means activity score below about -60%
Each line names hits and unclear results; the compound was inactive in the other large screens. A selection follows.

Cc1cccc(C(=O)Nc2ccc(C(=O)/C=C/c3ccncc3)cc2)c1	aSyn UTR act -160
O=[N+]([O-])c1cc(C(F)(F)F)ccc1Sc1ccc2ccccc2n1	aSyn UTR act -75.3
COc1cc(NC(=O)C(C)C)ccc1NC(=O)c1ccco1	aSyn UTR act -92
O=C(NCCc1ccccc1)c1ccc2c(c1)OCCCO2	none
O=C(Cc1nc(=O)c2ccccc2s1)Nc1ccccc1	aSyn UTR act -105
CCOc1ccc(C(=O)COC(=O)c2c(-c3ccccc3)noc2C)cc1	aSyn UTR act -62.7
Cc1ccc(C(=O)N/N=C/C2=Cc3ccccc3OC2C)cc1 (stereo not drawn)	aSyn UTR act -71
Clc1ccc(COc2ccccc2-c2ccnc3ncnn23)cc1	aSyn UTR act -75
Cc1cc(C)n(-c2nncc(-c3ccccc3)n2)n1	aSyn UTR act -76
Cc1ccc(-c2ccc(NC(=O)C3C4C=CC(C4)C3C(=O)O)cc2)o1 (stereo not drawn)	aSyn UTR act -180.6
COc1c(OC)c(O)c2c(=O)cc(-c3c(O)cccc3O)oc2c1OC	aSyn UTR act -64
Cc1cc(C)nc(SCC(=O)N2CCc3ccccc32)n1	aSyn UTR act -77.6
CCN(CC)CCOC(=O)c1c(C)oc2ccc(OC)cc12	aSyn UTR act -112
CCOC(=O)c1oc2cccc(OC(C)=O)c2c1C	aSyn UTR act -84.7
Cc1cccc(C(=O)Nc2ccc(C(=O)/C=C/c3cccnc3)cc2)c1	aSyn UTR act -98
CC(C)c1ccc(NC(=O)N2CCc3ccccc3C2)cc1	aSyn UTR act -261.1
O=C(O)CSc1nc2sc3c(c2c(=O)n1Cc1ccccc1)CCCCC3	aSyn UTR act -230.4
O=C1c2c(Br)c(Br)c(Br)c(Br)c2C(=O)N1c1ccccn1	aSyn UTR act -112.3
Cc1cccc(COc2ccc(/C=N/NC(=O)c3nnn(-c4nonc4N)c3CN3CCCCC3)cc2)c1	aSyn UTR act -100.8
COc1cccc(/C=C/C(=O)OCC(=O)N2c3ccccc3NC(=O)C2(C)C)c1	aSyn UTR act -69.8
Cc1ccc(C(=O)NC(C#N)=C(Cl)Cl)cc1	aSyn UTR act -191
COc1cccc(C(=O)Nc2nc3c(c(=O)[nH]2)CCCC3)c1	aSyn UTR act -96.7
N#Cc1c(NC(=S)NC(=O)c2ccccc2)sc2c1CCCC2	aSyn UTR act -96.4
COc1ccc(Nc2cc(C)c3ccccc3n2)cc1	aSyn UTR act -100.9
CC(=O)Nc1ccc(S(=O)(=O)NC2=C(N3CCN(C)CC3)C(=O)c3ccccc3C2=O)cc1	none
O=c1nc2sc3ccccc3n2c(=O)n1-c1cccc(Cl)c1	aSyn UTR act -169
O=C(Nc1ccccc1)c1cc2n(n1)C(C(F)(F)F)CC(C1CC1)N2 (stereo not drawn)	aSyn UTR act -167.8
COc1nc(-c2ccccc2)cc(-c2ccc3c(c2)OCO3)c1C#N	none
Oc1ccc(-c2csc(-c3c[nH]c4ccccc34)n2)c(O)c1	aSyn UTR act -323.1
CCO[C@H]1OC(C(=O)NCc2nc3ccccc3[nH]2)=C[C@@H](C2CC2)[C@@H]1CCCO	none
COc1ccc(OC)c(NC(=O)c2ccc(-c3csc(C)n3)cc2)c1	aSyn UTR act -84.4
Cn1c(SCC(=O)c2ccccc2)nnc1-c1cccs1	aSyn UTR act -102
CC(=C/c1ccccc1)/C=N/NC(=O)c1cccs1	aSyn UTR act -90
CCC(C)c1ccc(OCc2ccc(C(=O)O)o2)cc1 (stereo not drawn)	aSyn UTR act -86
O=C(CSc1ccccn1)Nc1ccc2c(c1)OCCO2	aSyn UTR act -65
COCc1cc(C)nc(SCC(=O)Nc2ccc3c(c2)OCCO3)c1C#N	aSyn UTR act -85.6
COc1ccc(N=Nc2c(N)n[nH]c2N)cc1	aSyn UTR act -85
Cc1ccc(Oc2ncnc3sccc23)cc1	aSyn UTR act -143
C/C(=N/NC(=O)c1ccccn1)c1ccc(O)cc1	aSyn UTR act -90
O=C(NC1CCCC1)c1cc(-c2ccc(F)cc2)on1	aSyn UTR act -322
O=C(CSc1nccn1-c1ncc(C(F)(F)F)cc1Cl)c1ccc(Cl)cc1	aSyn UTR act -127.1
Cc1cc(=O)[nH]c2n[nH]c(-c3ccccc3)c12	aSyn UTR act -63.4
Brc1ccc(NC2=Nc3ccccc3CC2)cc1	aSyn UTR act -172.0
CC/C(=N\NC(=O)c1c[nH]c2ccccc12)c1cccs1	aSyn UTR act -122
CC(C)C(NC(=O)OCc1ccccc1)C(=O)OCC(=O)N1CCCCC1 (stereo not drawn)	aSyn UTR act -132.0
Cc1c(-c2ccccc2)nnn1-c1ccc(F)cc1F	aSyn UTR act -93
COC(=O)C1CCN(C(=O)CCCOc2ccccc2)CC1	aSyn UTR act -83
O=C(Cc1c(Cl)cccc1Cl)OCc1ccccn1	aSyn UTR act -123.8
COc1ccc(OC)c2c1C(=O)C(Cl)=C(Cl)C2=O	aSyn UTR act -88.8
COc1ccc(-c2cc3ncc(C(C)=O)c(C)n3n2)cc1	aSyn UTR act -137
Cc1ccc(OC(=O)c2cccc([N+](=O)[O-])c2)c(-n2nc3ccccc3n2)c1	aSyn UTR act -278.1
COc1ccc(NC(=O)CCn2cc(C)c3ccccc32)cc1	aSyn UTR act -76
CCCC(=O)Nc1ccc2c(c1)Cc1ccccc1-2	aSyn UTR act -138
Cc1ccc2c(c1)N=C(c1ccccc1)CC(C(Cl)Cl)=N2	aSyn UTR act -74.2
CC1(C)CC(=O)C=C(c2ccc3[nH]ccc3c2)C1	aSyn UTR act -65
O=C(NCCc1cccc(Cl)c1)c1cccnc1	aSyn UTR act -84
COc1ccccc1-c1nn2c(=O)cc(C)nc2s1	aSyn UTR act -72
CCCn1c(CNc2ccccc2O)nc2ccccc21	aSyn UTR act -83.9
CN(C)CCCN(C(=O)c1ccc2c(c1)OCCO2)c1nc2cc3c(cc2s1)OCO3	aSyn UTR act -91.6
Cc1ccc(NC(=O)c2ccc3nc[nH]c3c2)cc1C	aSyn UTR act -170
CCc1ccc(NC(=O)Nc2ccsc2C(=O)OC)cc1	aSyn UTR act -65.4
O=C(OCc1cccc(F)c1)c1ccc2c(c1)-c1ccccc1C2=O	aSyn UTR act -68.4
Cc1cccc(NC(=S)N=Nc2c(O)n(C)c3ccc(S(=O)(=O)N4CCOCC4)cc23)c1	none
O=C(Nc1ccc2c(c1)OCCO2)c1cccnc1	aSyn UTR act -141
C[n+]1c(/C=C/c2ccc(O)cc2)ccc2ccccc21	aSyn UTR act -172
COc1ccc(NCC(=O)Nc2ccccc2C#N)cc1Cl	aSyn UTR act -68
O=C1CCNc2cc3ccccc3cc21	none
Cc1ccc(C(=O)CN2C(=O)c3ccccc3S2(=O)=O)cc1	none
O=C(Nc1nc2ccccc2[nH]1)C1CCCO1 (stereo not drawn)	aSyn UTR act -79.1
COc1cc2ccccc2cc1C(=O)Nc1ccc(C)cn1	aSyn UTR act -87
COc1ccc(OC)c(NC(=O)c2[nH]c(C)c(C(C)=O)c2C)c1	aSyn UTR act -85
CCN(Cc1cnn(C)c1)C(=O)c1cc(COc2ccc3c(c2)CCCC3)on1	aSyn UTR act -72.7
COc1cccc(NC(=O)Nc2ccccc2SC)c1	aSyn UTR act -72
O=C(NCC1CCCO1)c1sc2ccccc2c1Cl (stereo not drawn)	aSyn UTR act -105.6
COc1cccc2[nH]c3c(N4CCCC(C)C4)ncnc3c12 (stereo not drawn)	aSyn UTR act -143
O=C(CSc1ncnc2c1cnn2-c1ccccc1)NC1CCCC1	aSyn UTR act -64
CCc1ccc2nc(NC(=O)C3CSC4(C)CCC(=O)N34)sc2c1 (stereo not drawn)	aSyn UTR act -107.4
Oc1ccc(/C=C/c2ccnc3ccccc23)cc1	aSyn UTR act -112
COc1cccc(C(=O)NNC(=S)NC2CCCCC2)c1	aSyn UTR act -64
O=C(Nc1ccc2nc3n(c(=O)c2c1)CCCCC3)c1ccccc1[N+](=O)[O-]	aSyn UTR act -87
